# According to the supplement of paper PMC12067093, “Discovery and optimisation of a covalent ligand for TRIM25 and its application to targeted protein ubiquitination” (Chemical Science, 2025):
# Of roughly 21,000 targets only a part is listed; those with the largest changes were picked by preference.
# Biological target: CLIC1_O00299_191_LHIVQVVCKK (UniProt O00299)
# Assay: probe-labelled cysteine peptide fold change vs DMSO (competition) (log2 fold change); higher = less target engagement (more negative = stronger competition)
# Details: THP-1, incubation time: 4 h
# 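Also: competitive chemoproteomic profiling in live THP-1 cells with an iodoacetamide desthiobiotin (IA-DTB) probe, comparing probe-labelled peptide intensities in compound-treated cells against DMSO-treated controls.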
smiles,measurement,setting,value
CC1Cc2ccccc2N1C(=O)C1CCCN(C(=O)CCl)C1 (mixture of isomers) [TRIM25 ligand 11 (diastereomer mixture)],probe-labelled cysteine peptide fold change,10 µM,-0.428
same,probe-labelled cysteine peptide fold change,50 µM,-0.575
